# The campaign covered roughly 69,000 compounds. About 8,600 (12%) showed an effect of 50% or more. For the sample, strong results were picked, then their nearest neighbours and some compounds at random.
# Tested on: Plasmodium berghei
# Experiment: Screen against P. berghei liver stage (PbLuc), transformed with Luciferase, at 10uM
# Type: functional, HepG2
# Settings: tested at 10 uM
row,Structure (SMILES),INHIBITION [%]
1,CCC[C@H]1CN(CCS(C)(=O)=O)C[C@@H]1NC(=O)c1cc(CC)on1,50.1
2,Cc1noc([C@@H]2C[C@H]3CN(CC4CCOCC4)C[C@H]3O2)n1,-7.7
3,Cc1nc(CN2CCCN(C(=O)CCc3ccco3)CC2)cs1,12.7
4,Cc1ccc(CN2CC[C@@H]3OCCN(S(C)(=O)=O)[C@H]3CC2)s1,34.5
5,FC(F)(F)Oc1cccc(CNCc2ccc(-n3cncn3)nc2)c1,20.9
6,Cc1nc(C)n(CC2CCCCN2CC(=O)N(C)Cc2ccco2)n1 (configuration not stated),28.6
7,CN(C)CCN1C(=O)CCCC12CCCN(Cc1ccc[nH]1)C2 (configuration not stated),26
8,CC(=O)N(C)CC(=O)Nc1cnc(-n2ccnc2)nc1,41.2
9,COc1ccccc1OCC(=O)NS(=O)(=O)c1ccc(C)s1,25.1
10,Cc1n[nH]c(C2CN(CC(=O)NCCc3ccccc3C)CCO2)n1 (configuration not stated),43.1
11,O=C(COCCc1ccccc1)N1CCCC(n2cccn2)C1 (configuration not stated),61.9
12,COc1ccc2c(c1)NC(C1CCN(C(=O)C(C)C)CC1)NS2(=O)=O (configuration not stated),-12.3
13,CC(O)Cc1cn(CC2CCN(C3CCSCC3)CC2)nn1 (configuration not stated),57.8
14,Cn1cccc1C(=O)N1CC[C@H]2C[C@@H](c3ccncn3)O[C@@H]2C1,41.5
15,O=C(c1cscn1)N1CCC[C@]2(C[C@@H](OCC3CC3)CO2)C1,36.9
16,Fc1cnc(N2CCO[C@H]3CN(CC4CCCCC4)C[C@H]32)nc1,30.3
17,Cn1nccc1CCC(=O)N1CCOC(c2cnccn2)C1 (configuration not stated),2.71
18,CCCS(=O)(=O)N1CCn2cc(CNc3ccccn3)nc2C1,23.3
19,CC(SCC(=O)N(C)CC(=O)NC1CC1)c1cc(F)ccc1F (configuration not stated),49.3
20,Cc1cnn(CC2CCCCN2C(=O)c2ccc3[nH]c(=O)[nH]c3c2)c1 (configuration not stated),39.2
21,Cn1cc(-c2cnc(N3CCCC3)nc2)cc1C(=O)O,-50.8
22,CC(C)NC(=O)N1CCCn2cnc(CO)c2C1,-3.77

row,Structure (SMILES),INHIBITION [%]
1,COCc1cc(N2CCc3onc(-c4cccc(OC)c4)c3C2)ncn1,82.2
2,CCCc1nc(NCCCOCC)c2c(n1)c(C)nn2CC,-1.4
3,N#Cc1ccc(Oc2cc(F)c(CN3CCCC3)c(F)c2)nc1,26
4,CC(=O)N1CCC(c2[nH]ncc2S(C)(=O)=O)CC1,4.41
5,O=S(=O)(NCC1CCOC1)N1CCc2ccccc2C1 (configuration not stated),27.5
6,COc1cccc(CN2C[C@@H]3COC[C@]3(CNC(=O)C3CC3)C2)c1,43
7,CC(C)OCc1noc(C2CC=CC2)n1,-20
8,COc1cccc(CN2CCCC(c3cc(C(N)=O)[nH]n3)C2)c1 (configuration not stated),-7.31
9,COc1ccc(C2=CCN(C(=O)C3CCCN(C(C)=O)C3)CC2)cc1 (configuration not stated),1.78
10,NC(=O)c1ccc(C2CN(Cc3ccc(F)cc3)CCO2)nc1 (configuration not stated),31.3
11,CC(C)N(CC(N)=O)C(=O)CCC(=O)c1ccc(F)cc1F,23.7
12,CCNC(=O)NCCc1csc(N2CCCC2)n1,39.7
13,Cc1cnn(CC2CCCCN2C(=O)c2ccc3c(c2)nnn3C)c1 (configuration not stated),-17.8
14,CN(C)c1cc(C(F)(F)F)cc(-c2ccc(C(=O)O)cc2)n1,26.9
15,CC(C)(O)CCc1cccc(C(=O)N2CCC[C@H]2C(N)=O)c1,40.2
16,COc1cccc(-n2cc3[nH]c(=O)[nH]n3c2=O)c1,3.68
17,COc1cccc(CC(=O)N2CCC3(CC2)OCCCC3O)c1OC (configuration not stated),69.7
18,CC(=O)N1[C@H](Cn2cncn2)C[C@@H]2CN(c3ncc(F)cn3)CC[C@@H]21,21.3
19,O=S(=O)(CCCN1CCCCC1Cn1cncn1)c1ccccc1 (configuration not stated),-29.8
20,CN(Cc1ccco1)Cc1ccccc1CNC(=O)c1cc[nH]n1,30.1
21,CCNC(=O)[C@@H]1CCCN1C1(C(=O)NC)CCCCC1,10.5
22,COC[C@H]1CC[C@H]2[C@H](CCN2C(=O)c2ccncc2F)O1,8.52

row,Structure (SMILES),INHIBITION [%]
1,CC(C)c1nn(C)c(N(C)C)c1CNC(C)c1ccc2c(c1)OCO2 (configuration not stated),22.3
2,CCc1cnc2c(c1NCc1ccc(OC)cc1)c(=O)n(C)c(=O)n2C,67.6
3,O=C(C1CCCCC1)N1CCC2(COc3ncccc3S(=O)(=O)N2)C1 (configuration not stated),50.7
4,CC(=O)NCCNC(=O)CN1CCCC1Cn1nc(C)nc1C (configuration not stated),1.56
5,O=C(CNC(=O)c1cnccn1)Nc1ncc[nH]1,71.2
6,CN1[C@H](Cn2cccn2)C[C@@H]2CN(C(=O)Cc3cccs3)CC[C@@H]21,37.4
7,CN(Cc1cccc(OC(F)(F)F)c1)C(=O)c1ccncc1F,39.4
8,Cc1ccc(SCCN(C)C(=O)c2cn(CCN)nn2)cc1,-122
9,CCN1CC(C(=O)NCc2nn(CC)c3ccccc23)CCC1=O (configuration not stated),65
10,CCOCC1CN(c2ccncn2)Cc2cnn(CC)c21 (configuration not stated),5.67
11,Cn1ccc(CN2CCC(OCc3ccccc3)CC2)cc1=O,3.15
12,CN(C)C(=O)N1CCC(c2nc3ccc(-c4ccccc4)cn3n2)CC1,65.3
13,CN(C)C(=O)N1CCC[C@]2(C(=O)N(C)C)CN(c3ccccn3)C[C@@H]2C1,-2.35
14,c1c[nH]c(-c2cn(CCSc3cnn[nH]3)nn2)n1,33.2
15,CCOc1cncc(N2CCN(c3ccccc3F)CC2)n1,3.77
16,Cc1nc2c(c(=O)[nH]1)CN(C(=O)CCC1CCCN(C)C1)C2 (configuration not stated),48.2
17,CC(C)c1nnc(NC(=O)C2CSCN2C(=O)C2CCC2)s1 (configuration not stated),61.2
18,COCc1ncc(CN2CCC3(CCC(=O)N(CC(C)O)C3)CC2)cn1 (configuration not stated),55.2
19,CN(C(=O)NCc1ccsc1)C1CCN(c2ccccc2)C1=O (configuration not stated),-10.2
20,COc1c(C)cnc(CN2CCOC(Cn3cncn3)C2)c1C (configuration not stated),2.97
21,Cc1cc2c(cc1Cl)C=CC1(CCN(C(=O)N3CCOCC3)CC1)O2,89.9
22,O=C(Cn1nc(-c2ccc(F)cc2)oc1=O)NCC1CCCO1 (configuration not stated),-36.1

row,Structure (SMILES),INHIBITION [%]
1,CCn1ncc2c1CCCC2NCc1ccc(OC)c(F)c1 (configuration not stated),21.5
2,COCCN(Cc1ccccn1)C(=O)CC1OCCc2ccccc21 (configuration not stated),10.9
3,COc1cc(N2CC[C@@H]3OCCN(C)[C@H]3CC2)ncn1,39.4
4,CC(C)Sc1ccc(C(C)NC(=O)CNS(C)(=O)=O)cc1 (configuration not stated),38
5,COCCn1cc(CC(=O)Nc2c(C)nn(C)c2C)c2ccccc21,37.8
6,COC(=O)[C@H](C)NC(=O)Cn1ccc2ccc(F)cc21,50.8
7,CN(C)c1ccc(CCCNC(=O)NCC(O)c2ccsc2)cc1 (configuration not stated),8.92
8,COc1ccc(Oc2cc(CN)ccn2)cc1,62.4
9,CCC[C@@H]1CN(Cc2ccccc2OC(F)(F)F)C[C@H]1NC(C)=O,19.7
10,COc1cccc(CNc2nc(O)cc(C3CC(=O)N(C)C3)n2)c1 (configuration not stated),17.1
11,CCOCC(=O)N1CC[C@H]2O[C@@H](C)C[C@H]2C1,5.44
12,CCN1CC(C(=O)N(C)Cc2cc3cc(F)ccc3[nH]2)CC1=O (configuration not stated),-14.1
13,CCCN1CCN(C(=O)c2cncnc2C)[C@H]2CS(=O)(=O)C[C@H]21,51.2
14,CCC1CN(C(=O)c2cccc(OCc3cscn3)c2)CCO1 (configuration not stated),32.025
15,CN(C)C(=O)COc1ccccc1CNC1CCc2ncnn2C1 (configuration not stated),33.6
16,CCn1ccnc1CN1CCN(c2cc(C)nc(C3CCCN3)c2)CC1 (configuration not stated),11.02
17,Cc1ccc(CSc2nc(N)cc(NCCC(=O)N3CCCC3)n2)cc1,36.6
18,CN1C(=O)CCCC12CCCN(Cc1cccs1)C2 (configuration not stated),-2.35
19,COCCNC(=O)c1ccc2c(=O)n3c(nc2c1)CCCCC3,40.8
20,c1cc(CCNc2ncc(-c3cnccn3)c(C3CC3)n2)ccn1,28.5
21,O=C(c1ccsc1)N1CCc2nnc(COc3cncnc3)n2CC1,53.9
22,CCc1nc(CCNC(=O)Nc2ccc(C(=O)NC)cc2)cs1,57.7

row,Structure (SMILES),INHIBITION [%]
1,Cc1cc(N2CCCC(c3n[nH]c4ncccc34)C2)ncn1 (configuration not stated),26.3
2,CNC(=O)CN1CCOCC2(C1)CN(Cc1csnn1)CCO2 (configuration not stated),67.5
3,CCOc1cccc(CNc2cncc(-n3cccn3)n2)c1,31.6
4,CC[C@@H]1N(Cc2ccc(F)cc2)CCC[C@]12CCC(=O)N2C,21.1
5,COc1ccc(F)cc1CSCC(=O)N(C)CCC#N,13.6
6,CC(C)c1nn(C)c(Cl)c1CNCC(O)c1cccc(F)c1 (configuration not stated),42
7,Cn1ncc2c1CCCC2NCc1cc(Br)cs1 (configuration not stated),31.1
8,CN1CCCC(CNC(=O)N(C)Cc2ccc(Cl)c(F)c2)C1 (configuration not stated),31
9,CC(C)c1cc(C(=O)N2CCN(Cc3ccc(C#N)cc3)CC2)n[nH]1,82.5
10,CCN(CC)Cc1cn2c(n1)CN(Cc1c(C)noc1C)CC2,16.6
11,Cc1nc2c(c(Nc3ccccn3)n1)CN(S(C)(=O)=O)CC2,-10.4
12,Cc1cc2n(n1)CC(CNC1CCN(c3ccccn3)CC1)CN2 (configuration not stated),31.4
13,Cc1cc(C)c(C(=O)N[C@H](C(N)=O)c2ccccc2)c(=O)[nH]1,-31.4
14,Cc1csc(CN2CCC3(CC2)COC(COCC2CC2)C3)n1 (configuration not stated),43
15,Cc1nc(CN2C(=O)CCC23CCN(Cc2ccoc2)CC3)cs1,-30
16,O=C(CCn1cccn1)NCCOc1cccc(Cl)c1,54.4
17,CCOCn1cc(NC(=O)C2CCN(S(C)(=O)=O)CC2)cn1,38.2
18,CCn1cc(NC(=O)NCC(C)N2CCCC2)cn1 (configuration not stated),31.8
19,COCCC(=O)N1Cc2ccccc2OC2(CCOCC2)C1,26.05

# Reference: ChEMBL document CHEMBL4513216, “Probing the Open Global Health Chemical Diversity Library for Multistage-Active Starting Points for Next-Generation Antimalarials” (ACS Infect Dis, 2020)
